Several values for one entry are separate records, joined by “and”; a condition that tells them apart may be missing. Equal entries are not always repeated. Screen size: about 5,500 compounds; about 2,000 (36%) were called active. Not shown: some 18% with an inconclusive outcome. No stated cut-off is given here; in the data, active means normalized growth mostly below about 0.91 (no sharp cut-off); inconclusive means no clear call, values can overlap the other calls; inactive means mostly above about 0.92. This is one part of the list.
Test: chemical genetic growth profiling, strain panel (AID 1159580);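 further: tested at 20 µM; growth read once vehicle control cultures reached saturation at 30 °C; 1 = growth at the plate median or of vehicle wells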
Conditions: S. cerevisiae deletion strains, growth OD

Measured: normalized growth

CC(C)CC1C(=O)N2CCC[C@H]2C2(O)O[C@](NC(=O)C3C=C4c5cccc6[nH]c(Br)c(c56)C[C@H]4N(C)C3)(C(C)C)C(=O)N12 (stereo partly specified)
inactive: locus YAL013W, strain DEP1, stronger effect = lower value 0.989 | locus YAL021C, strain ccr4, stronger effect = lower value 0.976 | locus YAL026C, strain drs2, stronger effect = lower value 0.991 | locus YAL030W, strain snc1, stronger effect = lower value 0.998 | locus YBL061C, strain skt5, stronger effect = lower value 0.987 | locus YBR009C, strain hhf1, stronger effect = lower value 0.996 | locus YBR021W, strain FUR4, stronger effect = lower value 0.996 | locus YBR023C, strain chs3, stronger effect = lower value 0.992 | locus YBR171W, strain sec66, stronger effect = lower value 0.981 | locus YBR229C, strain ROT2, stronger effect = lower value 0.993 | locus YBR231C, strain swc5, stronger effect = lower value 0.968 | locus YBR279W, strain paf1, stronger effect = lower value 0.988 | locus YCL011C, strain gbp2, stronger effect = lower value 0.976 | locus YCL016C, strain dcc1, stronger effect = lower value 0.995 | locus YCL029C, strain bik1, stronger effect = lower value 0.961 | locus YCL069W, strain vba3, stronger effect = lower value 0.997 | locus YCR088W, strain abp1, stronger effect = lower value 0.99 | locus YDL005C, strain med2, stronger effect = lower value 0.987 | locus YDL035C, strain GPR1, stronger effect = lower value 0.993 | locus YDL040C, strain nat1, stronger effect = lower value 0.984 | locus YDL074C, strain BRE1, stronger effect = lower value 0.974 | locus YDL101C, strain DUN1, stronger effect = lower value 0.988 | locus YDL134C, strain PPH21, stronger effect = lower value 0.992 | locus YDL185W, strain tfp1, stronger effect = lower value 0.947 | locus YDL192W, strain arf1, stronger effect = lower value 0.965 | locus YDR001C, strain nth1, stronger effect = lower value 0.972 | locus YDR069C, strain doa4, stronger effect = lower value 0.983 | locus YDR101C, strain arx1, stronger effect = lower value 0.984 | locus YDR137W, strain rgp1, stronger effect = lower value 0.885 | locus YDR150W, strain NUM1, stronger effect = lower value 0.976 | locus YDR159W, strain sac3, stronger effect = lower value 0.989 | locus YDR162C, strain NBP2, stronger effect = lower value 0.989 | locus YDR195W, strain ref2 0.962 | locus YDR297W, strain sur2, stronger effect = lower value 0.976 | locus YDR318W, strain mcm21, stronger effect = lower value 0.977 | locus YDR334W, strain swr1, stronger effect = lower value 0.973 | locus YDR335W, strain msn5, stronger effect = lower value 0.995 | locus YDR388W, stronger effect = lower value 0.989 | locus YDR392W, strain spt3, stronger effect = lower value 0.959 | locus YDR502C, strain sam2, stronger effect = lower value 0.972 | locus YEL003W, strain gim4, stronger effect = lower value 0.981 | locus YEL037C, strain rad23, stronger effect = lower value 0.989 | locus YEL061C, strain CIN8 (second series), stronger effect = lower value 0.995 | locus YEL061C, strain CIN8, stronger effect = lower value 0.982 | locus YER015W, strain faa2, stronger effect = lower value 0.972 | locus YER016W, strain bim1, stronger effect = lower value 0.982 | locus YER110C, stronger effect = lower value 0.964 | locus YER111C, strain swi4, stronger effect = lower value 0.993 | locus YER155C, strain BEM2 (second series), stronger effect = lower value 0.973 | locus YER155C, strain BEM2, stronger effect = lower value 0.985 | locus YER167W, strain BCK2, stronger effect = lower value 0.961 | locus YFR010W, strain ubp6, stronger effect = lower value 1.01 | locus YGL078C, strain dbp3, stronger effect = lower value 0.965 | locus YGL086W, strain mad1, stronger effect = lower value 0.97 | locus YGL167C, strain pmr1, stronger effect = lower value 0.974 | locus YGL173C, strain kem1, stronger effect = lower value 1 | locus YGL227W, strain vid30, stronger effect = lower value 0.994 | locus YGL240W, strain doc1, stronger effect = lower value 0.943 | locus YGL248W, strain PDE1, stronger effect = lower value 0.987 | locus YGL253W, strain hxk2, stronger effect = lower value 0.993 | locus YGR078C, strain PAC10, stronger effect = lower value 0.989 | locus YGR135W, strain pre9, stronger effect = lower value 0.982 | locus YGR229C, strain SMI1, stronger effect = lower value 1.01 | locus YGR252W, strain gcn5, stronger effect = lower value 1.14 | locus YHR013C, strain ard1, stronger effect = lower value 0.945 | locus YHR027C, strain rpn1, stronger effect = lower value 0.962 | locus YHR030C, strain SLT2, stronger effect = lower value 0.981 and 0.978 | locus YHR079C, strain IRE1 (second series), stronger effect = lower value 0.982 | locus YHR079C, strain IRE1, stronger effect = lower value 0.986 | locus YHR094C, strain hxt1, stronger effect = lower value 0.966 | locus YHR129C, strain ARP1, stronger effect = lower value 0.985 | locus YHR142W, strain chs7, stronger effect = lower value 1.01 | locus YHR200W, strain rpn10, stronger effect = lower value 0.976 | locus YIL066C, strain RNR3, stronger effect = lower value 0.981 | locus YIL073C, strain SPO22, stronger effect = lower value 0.925 | locus YIL125W, strain kgd1, stronger effect = lower value 0.965 | locus YIR030C, strain dcg1, stronger effect = lower value 0.987 | locus YJL092W, strain hpr5, stronger effect = lower value 0.968 | locus YJL095W, strain BCK1 (second series), stronger effect = lower value 0.999 | locus YJL095W, strain BCK1, stronger effect = lower value 0.971 and 0.976 | locus YJL115W, strain asf1, stronger effect = lower value 0.958 | locus YJL129C, strain trk1, stronger effect = lower value 0.957 | locus YJL134W, strain LCB3, stronger effect = lower value 0.983 | locus YJL154C, strain vps35, stronger effect = lower value 0.979 | locus YJL164C, strain tpk1, stronger effect = lower value 0.997 | locus YJL166W, strain qcr8, stronger effect = lower value 0.996 | locus YJL168C, strain set2, stronger effect = lower value 0.977 | locus YJL187C, strain SWE1 (second series), stronger effect = lower value 0.979 | locus YJR043C, strain POL32, stronger effect = lower value 0.995 | locus YJR066W, strain TOR1, stronger effect = lower value 0.993 | locus YJR075W, strain HOC1, stronger effect = lower value 0.992

From PubChem BioAssay AID1159580 (chemical genetic matrix, 2015)
